# The panel holds about 79,000 compounds, 15% with a hit somewhere; the sample as a whole holds those more often. Unmarked numbers belong to inactive results. Rule as the data show it: active = growth inhibition above about 70%; inactive = the rest.
# Experiment: NCI Yeast Anticancer Drug Screen. Data for the CLN2oe strain (AID 163);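 also: 0% = growth of vehicle-only control cultures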
# Details: S. cerevisiae CLN2oe strain, at 3.7 µM, active compounds read high
# Summary of the method: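 Read-out: yeast growth inhibition, expressed relative to vehicle-only controls. The strain bears an engineered cell-cycle alteration.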
row,Compound,growth inhibition
1,CSc1nc(C)c(CCOC(C)=O)c(N=P(c2ccccc2)(c2ccccc2)c2ccccc2)n1,10%
2,CS(=O)(=O)SCc1ccc([N+](=O)[O-])cc1,7%
3,COC1=C(OC)C(=O)C(Sc2ccc3ccccc3c2)=CC1=O,19%
4,COc1nc2c(c(=O)n1C)N=C(c1ccccc1)[C@H](C(CC(=O)c1ccccc1)c1ccccc1)C(c1ccccc1)N2 (stereo partly specified),1%
5,Cc1cc(-c2cc(C)c(O)c(C(C)(C)C)c2)cc(C(C)(C)C)c1O,-62%
6,Nc1cc(N)c(N=Nc2cccc3c(S(=O)(=O)O)cccc23)cc1N=Nc1cc([N+](=O)[O-])ccc1O,16%
7,Nc1ccc(F)cc1S,-50%
8,Brc1ccccc1-c1ncc(-c2ccccc2)o1,-8%
9,COc1cc(C2SCC(=O)N2c2ccc(-c3ccc(-n4c(-c5ccccc5)nc5ccccc5c4=O)cc3)cc2)ccc1O (stereo unspecified),-2%
10,Nc1ncnc2c1ncn2C1OC(CO)CC1O (stereo unspecified),9%
11,COc1cc(CSc2ccc(O)cc2)cc(O)c1O,8%
12,CCOC(=O)C1N=[N+](c2ccccc2)C(=O)/C1=C\n1c(=S)[nH]c2ccc([N+](=O)[O-])cc21 (stereo unspecified),-1%
13,CNC(=O)OCc1c(COC(=O)NC)c2n(c1C)-c1ccc(OC)cc1CCC2,-16%
14,O=C(NNc1ccccc1)c1ccc(Cl)c(Cl)c1,-3%
15,Cc1ccc(CC2(OCCN(C)C)CCC(C(C)(C)C)CC2)cc1 (stereo unspecified),-18%
16,CCCC/C=C/C(C)(C(=O)OCC)C(=O)OCC,-7%
17,CCc1c(Cl)c(C)cc(O)c1Cl,-18%
18,O=C(/C=C(/c1ccccc1)N1CCCCC1)c1ccccc1,-7%
19,CCCC(=O)Oc1ccc(/C=N/NC(N)=S)nc1,-7%
20,CCc1nc2ccc(NCCN(C)C)c3c(=O)c4ccccc4n1c23,13%
21,Cc1sc2ccc3ccccc3c2[n+]1C,-64%
22,COc1c(O)c(C=O)c(Br)c(C=O)c1O,0%
23,Cc1ccc(Cl)cc1NC(=O)OCCN(C)C(=O)Nc1cc(Cl)ccc1C,-28%
24,Cc1nc2ccccc2nc1NNc1ccccc1,-2%

# Same assay, conditions: S. cerevisiae CLN2oe strain, at 11.0 µM, active compounds read high
row,Compound,growth inhibition
1,CN(C)c1ccc(C2CC(C)(O)Oc3cc4c(cc32)OCO4)cc1 (stereo unspecified),4%
2,O=P(NC1CCCCC1)(OCc1ccccc1)OCc1ccccc1,10%
3,COc1oc(C(=O)NC2CCCCC2)c(-c2ccc(Cl)cc2)c1S(=O)(=O)c1ccccc1,30%
4,C[Si](C)(C)/C=C/CCNC(C#N)c1ccccc1 (stereo unspecified),52%
5,CCOc1ccc(NC(=O)C2=C(C)NC(C)=C(C(=O)Nc3ccc(OCC)cc3)C2c2cccc([N+](=O)[O-])c2)cc1,-7%
6,CN(C)CCOC1(Cc2ccc(F)cc2)CCC(C(C)(C)C)CC1 (stereo unspecified),-5%
7,CC1(C)CC(=O)C(/C=N/c2nc(-c3ccccc3)cs2)=C(O)C1,1%
8,CC(=O)Nc1ccc2c(c1)Cc1cc(N=C3C=CC(=O)O3)ccc1-2,47%
9,O=C1C=C(Cl)C(=O)C(c2ccc(Cl)cc2)=C1,69%
10,CCCCCCCCCCCC(O)S(=O)(=O)O (stereo unspecified),-2%
11,CC(C)OC(=O)c1ccc(CCc2cc(O)c(Br)cc2O)cc1,53%
12,CCc1cc(O)c(Cl)c(C)c1Cl,1%
13,C(=Nc1ccc(-c2cc(-c3ccccc3)nc3ccc4ccccc4c23)cc1)c1ccccc1,34%
14,CSc1nc(C)c(CCOC(C)=O)c(N=P(c2ccccc2)(c2ccccc2)c2ccccc2)n1,0%
15,CS(=O)(=O)SCc1ccc([N+](=O)[O-])cc1,57%
16,COC1=C(OC)C(=O)C(Sc2ccc3ccccc3c2)=CC1=O,45%
17,COc1nc2c(c(=O)n1C)N=C(c1ccccc1)[C@H](C(CC(=O)c1ccccc1)c1ccccc1)C(c1ccccc1)N2 (stereo partly specified),4%
18,Cc1cc(-c2cc(C)c(O)c(C(C)(C)C)c2)cc(C(C)(C)C)c1O,-42%
19,Nc1cc(N)c(N=Nc2cccc3c(S(=O)(=O)O)cccc23)cc1N=Nc1cc([N+](=O)[O-])ccc1O,-4%

row,Compound,growth inhibition
1,Nc1ccc(F)cc1S,-24%
2,Brc1ccccc1-c1ncc(-c2ccccc2)o1,3%
3,COc1cc(C2SCC(=O)N2c2ccc(-c3ccc(-n4c(-c5ccccc5)nc5ccccc5c4=O)cc3)cc2)ccc1O (stereo unspecified),-7%
4,Nc1ncnc2c1ncn2C1OC(CO)CC1O (stereo unspecified),27%
5,COc1cc(CSc2ccc(O)cc2)cc(O)c1O,10%
6,CCOC(=O)C1N=[N+](c2ccccc2)C(=O)/C1=C\n1c(=S)[nH]c2ccc([N+](=O)[O-])cc21 (stereo unspecified),-1%
7,CNC(=O)OCc1c(COC(=O)NC)c2n(c1C)-c1ccc(OC)cc1CCC2,-5%
8,O=C(NNc1ccccc1)c1ccc(Cl)c(Cl)c1,0%
9,Cc1ccc(CC2(OCCN(C)C)CCC(C(C)(C)C)CC2)cc1 (stereo unspecified),-11%
10,CCCC/C=C/C(C)(C(=O)OCC)C(=O)OCC,-8%
11,CCc1c(Cl)c(C)cc(O)c1Cl,-4%
12,O=C(/C=C(/c1ccccc1)N1CCCCC1)c1ccccc1,-3%
13,CCCC(=O)Oc1ccc(/C=N/NC(N)=S)nc1,-11%
14,CCc1nc2ccc(NCCN(C)C)c3c(=O)c4ccccc4n1c23,17%
15,Cc1sc2ccc3ccccc3c2[n+]1C,-39%
16,COc1c(O)c(C=O)c(Br)c(C=O)c1O,17%
17,Cc1ccc(Cl)cc1NC(=O)OCCN(C)C(=O)Nc1cc(Cl)ccc1C,-48%
18,Cc1nc2ccccc2nc1NNc1ccccc1,10%
